697 NFkB inh – inhibitors of the PMA/ionomycin-induced NF-kB reporter in 697 B cells | 697 B-cell NF-kB luciferase reporter, 16 h | inhibition, % at 4 µM | actives 0.33% (n = 330,000); in the data active = inhibition above about 35%
esBAF inh – inhibitors of esBAF chromatin remodeling in mouse ES cells. Bmi1-luciferase knock-in reporter, 24 h; 100% = twice the neutral-well signal. reporter increase, % at 12.5 µM. actives 2% (n = 350,000); in the data active = activation above about 40%;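 note: 0% = median of the plate's neutral control wells and 100% = double that signal; a rise in the Bmi1 reporter signal indicates esBAF inhibition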
SMARCA2 act – increases SMARCA2 function in MMTV reporter cells; MG213 cells, MMTV-luciferase reporter, dexamethasone, overnight; activation, % at 9.1 µM; actives 1% (n = 370,000); in the data active = activation above about 7.8%;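 note: 0% = vehicle wells and 100% = reference activator wells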
Jurkat NFkB inh – lowers PMA/ionomycin-induced NF-kB signal in Jurkat cells; PMA/ionomycin-induced NF-kB luciferase reporter, luminescence; inhibition, % at 4 µM; actives 0.53% (n = 330,000); AID 435003; in the data active = inhibition above about 50%
Gli-Sufu antag – blocks Gli-Sufu signaling in a luciferase reporter. Sufu-KO-LIGHT fibroblasts, Gli luciferase reporter luminescence. AID 588413. actives 0.74% (n = 340,000). inhibition, % at 5 µM;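 active = inhibition above about 55%, limit read from the data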;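 note: 0% = DMSO-treated cells and 100% = wells with medium but no cells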
Jurkat NFkB conf – inhibitors of the PMA/ionomycin-induced NF-kB reporter in Jurkat cells, retest. shares compounds with Jurkat NFkB inh. Jurkat NF-kB luciferase, 16 h. actives 27% (n = 2,700). inhibition, % at 4 µM;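 active = inhibition reaching about 45% at 4 µM in either replicate, limit read from the data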;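 note: plate controls were PMA/ionomycin stimulated DMSO wells for no effect and unstimulated DMSO wells for full effect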
* marks the source's active call; other numbers are inactive results; x = no result given. This is a sample that favours compounds with a hit; in the whole collection about 3.3% have one here.

SMILES	697 NFkB inh	esBAF inh	SMARCA2 act	Jurkat NFkB inh	Gli-Sufu antag	Jurkat NFkB conf
Cn1c(/C=C/c2ccccc2)nc2ccccc2c1=O	-44	34	1	-56	24	x
O=[N+]([O-])c1cccc(/C=N/N2CCN(Cc3ccccc3)CC2)c1	-6	39	2	-44	-33	x
CCOC(=O)c1ccc(N2CCOCC2)c(NC(=O)c2c(-c3ccccc3)noc2C)c1	-17	x	-4	64*	-4	13
COc1cc(-c2cnc3c(NC=O)cc(-c4ccc(S(C)(=O)=O)cc4)cn23)cc(OC)c1OC	x	2	-4	x	x	x
CCCCc1ccc(NC(=O)c2cnccn2)cc1	-206	-9	3	-156	-71	-105
C[C@@H]1CN([C@@H](C)CO)C(=O)c2cc(NS(=O)(=O)c3ccccc3)ccc2O[C@H]1CN(C)C(=O)Nc1cccc2ccccc12	x	2	x	x	x	x
O=C(Nc1cccc(C(F)(F)F)c1)c1sc(Cl)nc1C(F)(F)F	-207	-6	-3	97*	14	71*
O=C(NC1CCCC1)c1cc(-c2ccc(Cl)cc2Cl)on1	-139	19	5	-96	-26	x
C[C@H](CO)N1C[C@H](C)[C@@H](CN(C)C(=O)CCC(F)(F)F)OCCCC[C@H](C)Oc2ccc(NC(=O)NC3CCCCC3)cc2C1=O	x	0	x	x	x	x
CCOc1ccc(Cc2c(Cl)nc(SC)nc2N(C)C)cc1	-70	x	-4	60*	8	27
Cc1cc(C(=O)Nc2nc3c(s2)CCCC3)cs1	0	-25	0	-165	-33	-97
O=C(CCN1CCCCC1)NCC[C@H]1CC[C@H](NC(=O)C2CC2)[C@H](CO)O1	x	-2	x	x	x	x
S=C(c1ccc(-c2cccc(Cl)c2)o1)N1CCCCC1	-178	x	3	-166	-113	-90
Cc1ccc(O)c(NC(=O)c2cc(-c3ccccc3Cl)on2)c1	-39	52*	2	51*	8	36
COc1ccc(OC)c(C2CC(=O)c3c([nH]c(C(=O)OCC4CCCO4)c3C)C2)c1 (stereo not given)	8	-41	-2	0	12	x
C[C@H](CO)N1C[C@H](C)[C@H](CN(C)C(=O)c2ccccc2)Oc2ncc(C3=CCCCC3)cc2C1=O	x	3	x	x	x	x
CC=Cc1ccc2n(c1=O)C[C@@H]1[C@@H](CO)[C@H](C(=O)NCC3CC3)N(C(=O)C3CCOCC3)[C@H]21 (mixture of isomers)	x	3	x	x	x	x
COc1ccc(/C=C2/C(=O)OCc3cc(OC)c(OC)cc32)cc1	-68	x	-2	55*	4	48*
Cc1cc(NC(=O)c2cc(-c3ccncc3)nc3c(C)cccc23)no1	-26	13	-3	52*	0	23
O=C(Nc1ccc(-c2cn3c(n2)SCC3)cc1)c1ccc2ccccc2n1	-31	x	-2	-7	-16	x
Oc1ccc(Cl)c2cccnc12	x	-3	1	x	-2	x
Cc1cccc(OCC(=O)Nc2nccs2)c1C	-60	x	3	-177	-75	-84
COc1cccc(S(=O)(=O)N[C@@H]2CC[C@H](CCN)O[C@@H]2CO)c1	x	-4	x	x	x	x
Cc1ccc(-n2c(C(C)C)nc3oc4ccccc4c(=O)c3c2=O)cc1	-138	x	2	-198	-5	-72
CCCC1=Nc2cc(C(=O)NCCCOCC)ccc2Sc2ccccc21	-179	x	-4	57*	44	51*
SMILES	697 NFkB inh	esBAF inh	SMARCA2 act	Jurkat NFkB inh	Gli-Sufu antag	Jurkat NFkB conf
NC(=O)c1ccsc1NC(=O)c1ccc(N2CCCC2=O)cc1	-139	x	4	-161	-107	-70
Cc1cccc(S(=O)(=O)N2CC[C@@H]3[C@H]2c2cc(-c4ccccc4F)ccc2N(C)[C@H]3CO)c1	x	2	x	x	x	x
C[C@@H]1CCCCO[C@H](CN(C)C(=O)Nc2ccccc2)[C@@H](C)CN([C@@H](C)CO)C(=O)c2cc(NC(=O)C3CCCCC3)ccc2O1	x	1	x	x	x	x
O=C(NCC[C@H]1CC[C@H](NS(=O)(=O)Cc2ccccc2)[C@H](CO)O1)C1CCOCC1	x	-3	x	x	x	x
Cc1nc(CCNC(=O)CC2C(=O)NCCN2Cc2ccccc2)nc2c1CCC2 (stereo not given)	1	2	-1	7	-10	x
Cc1nn(CC(=O)NC2(C)CCS(=O)(=O)C2)c(C)c1S(=O)(=O)N(C)C (stereo not given)	1	-8	-1	57*	3	14
C[C@@H]1CN([C@H](C)CO)C(=O)c2cc(NS(=O)(=O)c3ccccc3)ccc2O[C@@H]1CN(C)Cc1ccc2c(c1)OCO2	x	-4	x	x	x	x
COc1cc(/C=C2/SC(=Nc3ccc(O)cc3)NC2=O)ccc1O	-83	x	5	59*	-22	39
COc1cc2c3nnc(-c4ccc(F)cc4)c-3cn(Cc3ccc(F)cc3)c2cc1OC	-12	12	5	25	8	x
CN(C)C(=O)CCc1ccc2c3c([nH]c2c1)[C@]1(C)[C@@H](C(=O)N2CCCCC2)C[C@H](CC(=O)NC(C)(C)C)C(=O)N1CC3	-1	-2	-3	x	2	x
COc1cc(OC)cc(C(=O)NCC(=O)N2CC=C(c3ccccc3)CC2)c1	-44	x	-2	70*	-13	14
Cc1ccc2nc(-c3ccc4c(c3)OCCO4)cn2c1	-21	x	-9	83*	65*	51*
O=C(COc1ccccc1-c1ccccc1)N/N=C/c1cccc2ccccc12	22	-11	-1	56*	44	51*
C=CCOc1ccc2nc(NC(=O)OC)[nH]c2c1	-1	14	2	72*	0	31
COc1ccc(/C=N/NC(=O)COc2ccccc2-c2ccccc2)cc1	20	x	-1	56*	33	47*
O=C(Nc1ccc2c(c1)CCC2)c1ccccc1	-242	-2	3	-159	-118	-154
COc1cccc2sc(Nc3nc(-c4cc5ccccc5oc4=O)cs3)nc12	x	x	-3	x	1	x
NNC(=O)COc1ccccc1F	-1	x	2	96*	-1	2
Cc1ccc(Oc2ccc(OCC(=O)Nc3ccncc3)cc2)cc1	23	-40	-8	65*	x	77*
O=S(=O)(Nc1cccc2cccnc12)c1ccccc1	-14	3	-9	101*	47	19
CN1CCN(c2ccc(-c3cccc(NC(=O)COc4ccc(Cl)cc4Cl)c3)nn2)CC1	-110	13	7	-170	15	-18
O=C(NNC(=O)C12CC3CC(CC(C3)C1)C2)c1ccccn1	23	x	3	72*	2	23
O=C(NC(Nc1nc2ccc([N+](=O)[O-])cc2s1)(C(F)(F)F)C(F)(F)F)c1ccccc1Cl	-37	x	-6	78*	93*	70*
CCOc1ccccc1N1CCN(C(=O)c2cc3ccccc3cc2OC)CC1	-46	-9	-2	57*	11	8
C[C@@H]1CN([C@@H](C)CO)C(=O)CCCn2nncc2CO[C@@H]1CN(C)Cc1cccc(O)c1	x	0	x	x	x	x
C[C@@H]1CN([C@@H](C)CO)C(=O)c2cc(NC(=O)Nc3cccc4ccccc34)ccc2O[C@@H](C)CCCCO[C@@H]1CN(C)S(=O)(=O)c1ccc(F)cc1	x	1	x	x	x	x

Screens as filed in PubChem.
